Many of the other results were omitted from the sample, so hits are more common in it than they were.
Pf Dd2 growth = qHTS Primary assay for Inhibitors of Plasmodium falciparum Dd2 growth in vitro | AID 1347417, 2020 | Potency, µM (doses to about 28.9 µM), without a hit: at the top dose activity, negative = inhibition, actives largely listed as inhibitors | P. falciparum Dd2 growth, SYBR Green, 72 h | 4.3% of 120,000 active; active = well fitted inhibition curve with a large enough effect;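 also: plate controls were DMSO vehicle for no effect and reference drug for full effect; nearly all actives have a fitted effect of over 65% in size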
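Readout: SYBR Green fluorescence, 485 nm excitation, 535 nm emission, after ~16 h lysis at 37C. Before that, Dd2-infected red cells (2.5% hematocrit) grew 72 h with compound, 29 uM top final concentration.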
Numbers without * were called inactive; [ ] = remark or other dose. Potency is read from the fitted curve at half-maximal effect.

CCCCNC(=O)c1nnn2cc(C)[nH]c(=O)c12 was read as Pf Dd2 growth 22%.
Cc1oc2c(c1C(=O)NCCN(C)C)CN(C(=O)c1ccncc1)CC2 was read as Pf Dd2 growth -9%.
Screening Cc1ccc(-n2c(C3CCN(C(=O)c4cc(Cl)ccc4F)CC3)n[nH]c2=O)cc1 returned Pf Dd2 growth inactive.
COc1ccc(CNC(=O)C2CCN(S(=O)(=O)c3cccc(-c4noc(C)n4)c3)CC2)cc1 was read as Pf Dd2 growth inactive.
For Cc1ccc(F)c(OC2(C(=O)O)CCN(c3cnc4ccccc4n3)CC2)c1 the results were Pf Dd2 growth -9%.
`Cc1cc(C(=O)N2C[C@@H](Oc3ccccc3)C[C@@H]2C(=O)N2CCOCC2)nn1C` gave Pf Dd2 growth -7%.
Screening CC(C)(C)c1ccc(C(=O)Nc2nc3c(s2)C[C@@H]2[C@](C)(CO)[C@H](O)CC[C@@]2(C)[C@@H]3CC(=O)N2CCC(C(N)=O)CC2)cc1 returned Pf Dd2 growth 11µM*.
Screening Fc1ccc(NCc2ccccc2-c2nnc(-c3ccccc3Cl)o2)cc1 returned Pf Dd2 growth 13µM*.
For COc1ccc(-c2cn3nc(N4CCC(C(=O)Nc5cc(Cl)ccc5OC)CC4)sc3n2)cc1 the results were Pf Dd2 growth inactive.
For Cc1ccc2c(CC(=O)Nc3cccc(C(F)(F)F)c3)coc2c1 the results were Pf Dd2 growth -21%.
For CCc1ccc(S(=O)(=O)N2[C@@H]3CC[C@H]2CC(NC(=O)c2ccc(F)cc2)C3)cc1 (stereo not given in full) the results were Pf Dd2 growth inactive.
For O=C(NCc1cccs1)c1nc(-c2ccc(F)cc2)c2ccccn12 the results were Pf Dd2 growth -22%.
Screening COCCOc1cc(C)c2c(c1C)C[C@H](C(C)C(=O)NC(C)(C)C)CC2 (stereo not given in full) returned Pf Dd2 growth -5%[44.1 µM].
Screening CCOC(=O)c1ccccc1NC(=O)N(C(C)C)C1CCN(C(C)=O)CC1 returned Pf Dd2 growth -8%.
`O=C1[C@@H]2C[C@@H](CN2Cc2ccnc3ccccc23)Oc2ccccc2N1CC1CC1` gave Pf Dd2 growth -13%[44.1 µM].
For COc1ccccc1-n1nc(CC(N)=O)nc1-c1ocnc1C the results were Pf Dd2 growth -11%.
COc1ccc(-c2cn3c(n2)CO[C@@H](CNS(C)(=O)=O)C3)cc1 was read as Pf Dd2 growth inactive.
For COc1ccc(CC(=O)N2CCOC[C@H](Oc3ccc(OC)cc3)C2)cc1 the results were Pf Dd2 growth -9%[44.1 µM].
Screening CC1CCN(C(=O)c2cnn(-c3ccc(Cl)cc3)c2C2CCN(C(=O)OC(C)(C)C)CC2)CC1 returned Pf Dd2 growth 1%.
Screening Cn1cc(-c2cc(=O)c3ccnc(NCc4ccc(F)cc4)c3o2)cn1 returned Pf Dd2 growth -21%[44.1 µM].
COc1cc(NC(=O)O[C@@H]2CC[C@]3(C)C(CC[C@@H](O)[C@H]3CC(=O)N3CCCC3)[C@]2(C)CO)cc(OC)c1OC (stereo not given in full) was read as Pf Dd2 growth inactive.
Screening COc1ccccc1-c1ncc2c(n1)OCCN(c1cccc(C(F)(F)F)c1)C2=O returned Pf Dd2 growth inactive.
Screening O=C(c1cccs1)C1CCCN(Cc2nc(CCc3ccccc3)no2)C1 (stereo not given) returned Pf Dd2 growth -18%.
For O=C(NCC1CCN(c2cc(-c3ccc(F)cc3)[nH]n2)CC1)c1c[nH]c2ccccc12 the results were Pf Dd2 growth -5%.
Screening O=C(c1ccccc1F)N1CCC2(C1)C(=NC1CCCC1)NC(=O)N2c1cccnc1 (stereo not given) returned Pf Dd2 growth -1%.
`CC1CCCCN1Cc1c(O)ccc2c(=O)c(-c3ccc(Cl)cc3)coc12` (stereo not given) gave Pf Dd2 growth 2.2µM*.
Screening COc1ccc(-c2noc(-c3cccn3CC(=O)N3CCN(c4ccccc4OC)CC3)n2)cc1F returned Pf Dd2 growth -23%.
Screening CS(=O)(=O)N1C[C@@H](Oc2ccccc2)C[C@H]1C(=O)N1CCCC1 returned Pf Dd2 growth -17%.
Screening CCOC(=O)c1sc(NC(=O)C(C)Sc2nc(-c3ccccc3)cc(C(F)(F)F)n2)c(C(=O)OC)c1C (stereo not given) returned Pf Dd2 growth 0.71µM*.
`O=C(Nc1cccc(Cl)c1)C1=NO[C@@H]2CN(CCc3ccccc3)C[C@H]12` gave Pf Dd2 growth 19%[44.1 µM].
For CCOC(=O)c1ccccc1NC(=O)Nc1cc2c(cc1N1CCCC1)n(C)c(=O)n2C the results were Pf Dd2 growth -39%.
Screening COc1ccc(N2CCN(C(=O)c3c(OC)cc(=O)n4c3CCCC4)CC2)cc1 returned Pf Dd2 growth inactive.
c1cncc(-c2nnc([C@H]3CCN(Cc4c[nH]c5ccccc45)C3)o2)c1 was read as Pf Dd2 growth inactive.
For CCc1ccc(Nc2nc(-c3cc4cccc(OC)c4oc3=O)c(CC)s2)cc1 the results were Pf Dd2 growth 11µM*.
`CNC(=O)c1noc([C@@H]2CC(F)(F)CN2C(=O)C(C)C)n1` gave Pf Dd2 growth 27%.
For CC1=NOC2(CCN(C(=O)c3ccccc3F)C2)C1 (stereo not given) the results were Pf Dd2 growth -3%[44.1 µM].
`O=C(Cn1ccn2nc(-c3ccccc3)c(CO)c2c1=O)Nc1ccc(F)cc1F` gave Pf Dd2 growth -18%.
CCC(CC)C(=O)NC[C@H]1O[C@@H](CC(=O)NCc2ccc(F)cc2)[C@H](O)[C@@H]1O was read as Pf Dd2 growth -1%[44.1 µM].
CC(=O)N1CCC(c2nn(-c3ccc(Cl)cc3)c(=O)[nH]2)CC1 was read as Pf Dd2 growth inactive.
COc1ccc(CN2CCc3oc(C)c(C(=O)NC4CCN(C)CC4)c3C2)cc1 was read as Pf Dd2 growth 10µM*.
Screening COc1ccc(CCC(=O)N2CCC(Cc3nc(-c4ccc(F)cc4)no3)CC2)cc1 returned Pf Dd2 growth -23%.
`CCOC(=O)c1cnc2ccc(OC)cc2c1Nc1cccc(C(C)=O)c1` gave Pf Dd2 growth -7%.
COc1ccc(CC(=O)N2Cc3ccccc3CC23CCCN([S+](C)(=O)[O-])C3)cc1 (stereo not given) was read as Pf Dd2 growth 2%.
CC(=O)N1CCc2cc(S(=O)(=O)CCC(=O)N3CCC(Cc4nncn4CC4CC4)CC3)ccc21 was read as Pf Dd2 growth -16%.
CCCCN(C)CC(O)Cn1cc(/C=C/C(=O)c2ccc(OCC)cc2)c2ccccc21 (stereo not given) was read as Pf Dd2 growth 3.5µM*.
Screening Cc1noc(-c2cn(C3CCN(C(=O)c4ccoc4)C3)nn2)n1 (stereo not given) returned Pf Dd2 growth inactive.
For CC(C)C[C@@H]1N[C@H](C(=O)NC2CCC2)Cc2cn(Cc3nccn3C)c3cccc1c23 the results were Pf Dd2 growth 10µM*.
`COc1ccc(C(=O)N2CCC3(CC2)OC(=O)N(Cc2ccc(NC(C)=O)cc2)C3(C)c2ccccc2)cn1` (stereo not given) gave Pf Dd2 growth -12%.
For CC(NC(=O)Cn1c(-c2cccs2)cc2cc(F)ccc21)c1ccccc1 (stereo not given) the results were Pf Dd2 growth 1.1µM*.
For Cc1ccc(CN[C@@H]2CO[C@H](CNS(=O)(=O)c3ccc(C)cc3)[C@H]2O)cc1 the results were Pf Dd2 growth inactive.
Screening CN1CCC(N2CC[C@H](c3nc4ccccc4[nH]3)C2)CC1 returned Pf Dd2 growth 23%[44.1 µM].
Screening CCN(Cc1ccccc1)C(=O)CCC[C@H]1NC[C@@H]2CC1CN(Cc1ccccc1)C2 returned Pf Dd2 growth 13µM*.
For COc1cccc(C(=O)N2CCC3(CC2)CC(O)CCO3)c1 (stereo not given) the results were Pf Dd2 growth -5%.
For O=C(NCC1CC1)c1cccc(OC2CN(Cc3ccc(F)cc3Cl)C2)c1 the results were Pf Dd2 growth 11µM*.
O=C(CCC1CCCN(Cc2ccc3nonc3c2)C1)N1CCOCC1 (stereo not given) was read as Pf Dd2 growth -18%.
`Cc1ccc(NC(=O)Cn2nc3c(cc2=O)CCCCC3)c(C)c1` gave Pf Dd2 growth -4%.
Screening CN1CCC(Cn2ccc3c(N4CCOCC4)nc(-c4cccc5[nH]ccc45)cc32)CC1 returned Pf Dd2 growth -25%[44.1 µM].

Source: PubChem BioAssay (National Center for Advancing Translational Sciences (NCATS))
